The list is not random: actives were taken first. Their share in the collection is about 19%.
Pf growth 96h – Primary qHTS for delayed death inhibitors of the malarial parasite plastid, 96 hour incubation; P. falciparum luciferase reporter growth, 96 h; Potency, µM (titrated, usually from 28.7 µM), without a hit: at the highest dose activity change, negative = inhibition, usual class: inhibitors; 320,000 compounds, 6.9% hits; note: potency is the fitted concentration of half-maximal effect; % is set by controls: 0 for no effect and ±100 for the full control effect
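Erythrocytes infected with luciferase-expressing P. falciparum were dispensed at 2% hematocrit and 0.05% parasitemia (final), then incubated with compounds 96 hours at 37 C in 5% CO2. Luminescence after detection reagent addition reported growth.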
AMA1 RON2 block – qHTS for Inhibitors of AMA1-RON; Towards Development of Antimalarial Drug Lead: Primary Screen; Plasmodium falciparum AMA1 (3D7) - RON2 peptide interaction; 360,000 compounds, 0.2% hits; Potency, µM (series often up to 58.2 µM), without a hit: at the highest dose activity change, negative = inhibition, usual class: inhibitors; AlphaScreen AMA1-biotinylated RON2 peptide binding;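 note: potency is the fitted concentration of half-maximal effect; 0% = vehicle wells and -100% = peptide control; nearly all actives have a fitted effect of over 45% in size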
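AMA1 (3D7) with his tag at 25 nM final met compounds first, then biotinylated RON2 peptide at 25 nM; detection used donor plus acceptor beads, 10 µg/mL apiece, read by AlphaScreen after 30 min at room temperature.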
Pf growth 48h – Primary qHTS for delayed death inhibitors of the malarial parasite plastid, 48 hour incubation. Potency, µM (titrated, usually from 28.7 µM), inactives show top-dose activity change, negative = inhibition, hits mostly inhibitors. AID 504832, 2011. P. falciparum luciferase growth in erythrocytes, 48 h. 310,000 compounds, 5.9% hits; note: potency is the fitted concentration of half-maximal effect; % is set by controls: 0 for no effect and ±100 for the full control effect
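Read-out is firefly luciferase luminescence from an integrated reporter in P. falciparum, so falling signal marks reduced parasite growth. Infected erythrocytes were at 2% hematocrit and 0.1% parasitemia (final) in Albumax-supplemented RPMI 1640.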
CHX counter – Cycloheximide Counterscreen for Small Molecule Inhibitors of Shiga Toxin; max response, %; 300,000 compounds, 12% hits; cell reporter, cycloheximide protein synthesis inhibition counterscreen; AID 2314, 2010; in the data active = max response mostly above about 13%, no sharp cut-off; inactive = mostly below about 14%; note: read at 38.3 µM for the half of the compounds with a filed dose; 0% is about no effect
SARS PLpro yeast – qHTS of Yeast-based Assay for SARS-CoV PLP; S. cerevisiae expressing SARS-CoV PLpro, growth rescue; Potency, µM (top dose mostly 32.9 µM), inactives show at the highest dose activity, positive = growth rescue, hits mostly activators; 330,000 compounds, 0.19% hits; AID 485353, 2010; calls by dose curve; note: potency is the fitted concentration of half-maximal effect; 0% is about no effect; nearly all actives have a fitted effect of over 55% in size
Shiga inhibitor – A qHTS for Small Molecule Inhibitors of Shiga Toxin; AID 2315, 2010; 290,000 compounds, 9.2% hits; inhibition, % at 38.7 µM; Vero cells, Shiga toxin protein synthesis inhibition reporter; in the data active = inhibition mostly above about 28%, no sharp cut-off; inactive = mostly below about 43%; note: 0% is about no effect
An asterisk follows results filed as active; ? = inconclusive; nt = not tested or not shown; + = active, no number; [ ] = another dose, or the depositor's remark. Unless noted, calls come from the whole dose curve; as a rule, active = well fitted curve in the direction sought with a large enough effect; inconclusive = small, poorly fitted or top-dose-only effect, or another doubt; inactive = no such curve, though single readings can be large; an effect the other way counts as inactive or inconclusive.

SMILES	Pf growth 96h	AMA1 RON2 block	Pf growth 48h	CHX counter	SARS PLpro yeast	Shiga inhibitor
CCOc1ccc(N/C=C/C(=O)c2ccc3ccccc3c2)c([N+](=O)[O-])c1	39.5%	-0.9%	76.6%	15.0	5.5%	34.4
c1ccc(-c2nc3c4ccccc4ccn3c2CN2CCCCC2)cc1	?	-1.3%	?	11.1	0.0%	35.2
CC(C)(C)[C@H]1C=C(C(=O)Nc2ccccc2)O[C@@H](OCCCCO)C1	nt	-0.4%	nt	nt	nt	nt
CCNC(=S)N1N=C2c3ccccc3CCC2C1c1ccc(F)cc1 (configuration not stated)	2.62µM*	-18.0%	7.38µM*	-3.1	-0.2%	15.0
C=CCN1C(=O)c2cccc3c(N4CCCCC4)ccc(c23)C1=O	-29.0%	39.5%	46.9%	46.2*	-2.6%	130.1*
O=C(NCCCN1CCCC1)c1ccc(CS(=O)(=O)c2ccc(Cl)cc2)o1	?	-1.3%	7.5%	-4.7	?	-3.9
O=C(COc1ccc(Br)cc1CO)Nc1ccccc1	66.7%	-16.1%	18.2%	26.7*	-3.6%	159.2
CCn1ncc([N+](=O)[O-])c1C(=O)Nc1ccc(C(=O)N2CCCCC2)cc1	-27.1%	18.5%	-0.7%	-3.8	-3.7%	-5.9
COC(C[C@H](O)CC(=O)[C@H](C)OCc1ccccc1)OC	66.8%	13.7%	46.0%	-4.3	-0.1%	-4.9
O=C(c1ccco1)N1CCC(c2nc(-c3ccccc3Cl)no2)CC1	0.0%	-3.7%	-5.1%	13.5	-8.0%	26.6
Cc1cc2oc(=O)cc(CN3CCN(S(=O)(=O)/C=C/c4ccccc4)CC3)c2cc1C	?	-0.8%	10.4µM*	4.7	-22.7%	1.6
CC(NC(=O)NC(=O)c1ccc(Cl)cc1Cl)C1CC1 (configuration not stated)	38.0%	0.4%	29.3%	39.2*	-2.8%	167.2*
CCN(CC)c1ccc(/C=C(\C#N)C(N)=O)cc1	1.1%	1.7%	97.9%	28.8*	-2.1%	71.1
N#Cc1ccc(/C=N/NC(=O)c2ccccc2F)cc1	96.5%	3.3%	139.5%	12.0	-14.8%	12.7
COC(=O)c1cccc(NC(=O)c2cccc(OC)c2)c1	26.6%	?	159.8%	53.4*	nt	104.2*
O=C1C(=O)N(Cc2cccnc2)C(c2cccc([N+](=O)[O-])c2)/C1=C(\O)c1ccc2c(c1)OCCO2 (configuration not stated)	?	-13.7%	4.5%	-10.5	-0.1%	44.4
COc1ccc2oc(C(=O)NCc3ccccc3CN3CCCC3)c(C)c2c1	?	4.8%	11.7µM*	nt	0.9%	nt
Cc1nn(C)cc1S(=O)(=O)N1CCCCC1C (configuration not stated)	15.3%	-3.9%	2.4%	-2.5	3.4%	9.1
COC(=O)c1ccccc1NC(=O)C1CCN(C(=O)c2ccc(OC)cc2)CC1	11.7µM*	3.4%	0.2%	-2.8	4.2%	-20.4
Cc1ccc(-n2ncc3c(NCc4ccco4)ncnc32)cc1C	?	7.8%	71.3%	50.9*	-4.7%	91.2*
CCc1cc(=O)oc2c3c(cc(OCC(=O)NCCC(=O)O)c12)OC(C)(C)CC3	?	2.6%	-19.3%	-3.0	0.2%	-10.9
O=C(N/N=C/c1ccccn1)c1cccc(S(=O)(=O)Nc2ccccc2Cl)c1	11.9%	85.1%	?	-0.9	-0.4%	-7.7
Cn1c(=O)n(CCOc2ccccc2Cl)c2ccccc21	18.0%	-3.5%	?	49.6*	-8.4%	79.0*
CN1CCN(c2ccc(NC(=O)c3ccc4c(c3)OCO4)cc2)CC1	-4.7%[5.75 µM]	-11.2%	107.9%	41.8*	-6.8%	71.9*
COc1ccc(CCNC(=O)c2cc(S(=O)(=O)N3CCOCC3)cn2C)cc1OC	7.38µM*	0.0%	17.4%	0.9	6.3%	-6.3
SMILES	Pf growth 96h	AMA1 RON2 block	Pf growth 48h	CHX counter	SARS PLpro yeast	Shiga inhibitor
COc1ccc2c(c1)C(=O)N1[C@H]3c4cc(C)ccc4OC[C@@H]3[C@H](c3ccccc3)[C@]1(C)C(=O)N2	?	4.8%	9.28µM*	nt	3.0%	nt
CC(C)(C)C(=O)N1CCN(c2ccc(NC(=O)c3ccc4c(c3)OCCO4)cc2)CC1	-22.0%	7.1%	?	-5.4	-0.7%	2.8
O=C(NCC1CCCO1)c1ccc(COc2ccccc2Br)cc1 (configuration not stated)	-12.1%	-15.6%	3.3%	15.0	0.4%	+
O=C(NC1CCCCC1)c1ccc(Br)o1	188.3%	-10.8%	7.1%	8.1	4.0%	18.7
CCNC(=S)N1CCCCC1CO (configuration not stated)	-10.7%	-2.8%	36.8%	-4.1	0.5%	23.1
O=C(C1CCC1)N1CCN(c2ccc(Cl)cc2)CC1	7.38µM*	7.7%	3.8%	12.5*	-8.0%	14.2
COc1ccc(C)cc1-n1nnnc1SCC(=O)N1CCC(C(=O)Nc2nccs2)CC1	1.65µM*	-1.2%	-59.8%	9.2	-1.2%	-9.4
COc1cccc(Nc2nc(NCC3CCCO3)c3ccccc3n2)c1 (configuration not stated)	-106.7%	-10.1%	nt	8.6	-15.5%	7.2
COc1ccc([C@H]2N[C@]3(CCCN(Cc4ccc(C(F)(F)F)cc4)C3=O)[C@H]3C(=O)N(Cc4ccccc4)C(=O)[C@@H]23)cc1	nt	-5.1%	nt	nt	nt	nt
Cc1cc(OCC(=O)NNC(=O)c2ccncc2)cc(C)c1Cl	10.4µM*	118.8%	?	-3.1	5.1%	-9.4
O=C(/C=C/Sc1ccccc1)c1ccc(Cl)cc1	?	10.2%	nt	68.2*	-16.4%	115.8*
CCOc1ccc(NCc2nnc(SCC(=O)Nc3cc(C)on3)n2-c2ccc(OC)cc2)cc1	?	-3.2%	13.1µM*	-3.4	4.6%	-3.5
COc1cc(C2C(C(=O)OC(C)C)=C(C)Nc3[nH]c(=O)[nH]c(=O)c32)ccc1O (configuration not stated)	-3.4%	24.2%	1.2%	-0.4	1.6%	6.0
COc1ccc(/C=N/Nc2ccc(C(=O)O)cc2)cc1OC	314.4%	0.7%	187.1%	27.4*	2.4%	43.1
CCC[C@H]1CN(c2ccc(Br)cc2)C(=O)[C@@H]1CC(=O)Nc1ccc(OC)cc1	nt	-2.4%	nt	nt	nt	nt
C=CCn1c(SCC(=O)N2CCc3ccccc3C2)nc2sc(C)c(C)c2c1=O	?	-17.5%	-6.1%	-1.7	-6.8%	-10.5
Cc1ccc(-n2c(C)cc3c2CCCC3=O)cc1	-1.4%	-2.7%	10.4µM*	-3.6	-3.6%	-7.8

Source: PubChem BioAssay (National Center for Advancing Translational Sciences (NCATS))
